# From PubChem BioAssay (NCATS)
# Records with an inconclusive call do not appear. Where a call stands in place of a potency, no number is given. The source made the active and inactive calls. Unless noted, the call rests on the fitted dose curve; in most records, active means well fitted curve in either direction with a large enough effect (not every such curve was filed as active); inconclusive means small, poorly fitted or top-dose-only effect, or another doubt; inactive means flat fitted curve, though single readings scatter.
# Columns and labels:
# [1] = AP1 Signaling Pathway (AID 357);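 further: ME-180 reporter cells stimulated with EGF at its EC50 level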
# How it was run: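 AP-1-bla ME-180 cells, Opti-MEM + 0.5% dialyzed FBS, plated overnight 37 °C. Cpd titration + EC50 EGF, 5 h 37 °C. CCF4 2.5 h RT; ex 405, em 460/530 ratio → %activity, AC50.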
# [2] = target: Cytochrome P450 1A2 (Homo sapiens) (UniProt P05177); assay: p450-cyp1a2 (AID 410; calls by dose curve)
# Sequence of Cytochrome P450 1A2 (Homo sapiens) (P05177 whole entry, looked up): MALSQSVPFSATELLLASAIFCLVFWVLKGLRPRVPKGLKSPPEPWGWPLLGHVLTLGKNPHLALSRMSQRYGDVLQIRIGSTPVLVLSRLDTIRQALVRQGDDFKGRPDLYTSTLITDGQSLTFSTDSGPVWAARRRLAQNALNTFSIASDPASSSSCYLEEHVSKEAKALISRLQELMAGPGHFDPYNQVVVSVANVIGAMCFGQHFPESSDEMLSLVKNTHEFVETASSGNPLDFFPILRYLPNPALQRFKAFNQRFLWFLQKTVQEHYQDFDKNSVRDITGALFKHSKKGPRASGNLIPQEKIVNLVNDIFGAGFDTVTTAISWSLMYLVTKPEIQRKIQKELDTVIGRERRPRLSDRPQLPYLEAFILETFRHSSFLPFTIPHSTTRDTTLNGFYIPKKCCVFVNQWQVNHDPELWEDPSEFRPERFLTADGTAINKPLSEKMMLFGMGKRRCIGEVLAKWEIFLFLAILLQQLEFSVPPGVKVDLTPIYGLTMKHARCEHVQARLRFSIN
# How it was run: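 20nM CYP1A2 with 100uM Luciferin-ME (at Km) in 100mM KPO4; compound preincubated 10 min, NADPH regeneration added, 60 min at room temperature. Luciferin quantified by luminescence after detection reagent; normalized to 57 uM furafylline.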
# [3] = Stat Signaling Pathway (AID 446);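 further: ME-180 cervical cancer cells given 40 pM IL-6 alongside compound; SIE-controlled beta-lactamase reporter measured as 460/530 nm FRET emission ratio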
# How it was run: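 IL-6/STAT signaling read in ME-180 cells via an SIE beta-lactamase reporter. Stimulus was 40 pM IL-6 (its AC50) for 5 hrs, so both activation and inhibition register.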
# [4] = target: Mitogen-activated protein kinase 10 (Mus musculus) (UniProt Q61831); assay: JNK3 AlphaScreen Assay (AID 530);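 further: kinase came from lysate of stimulated human HepG2 cells; signal reports phosphorylation of biotinylated GST-cJun 1-79 at Ser73 with 10 µM ATP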
# How it was run: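 Pre-activated (IL-1β/TNFα) JNK3 in HepG2 lysates phosphorylates biotin-GST-cJun(1-79), 10 uM ATP; anti-phospho-cJun(Ser73) AlphaScreen read at room temperature, pH 7.6 Tris buffer. Compounds pre-incubated 15 min as titrations.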
# [5] = target: 3',5'-cyclic-AMP phosphodiesterase 4B (Homo sapiens) (UniProt Q07343); assay: qHTS Assay for Inhibitors of PDE-IV (AID 607; active means well fitted activation curve with a large enough effect in the main read-out, with a control signal flat, not every such curve was filed as active)
# Sequence of 3',5'-cyclic-AMP phosphodiesterase 4B (Homo sapiens) (Q07343 whole entry, looked up): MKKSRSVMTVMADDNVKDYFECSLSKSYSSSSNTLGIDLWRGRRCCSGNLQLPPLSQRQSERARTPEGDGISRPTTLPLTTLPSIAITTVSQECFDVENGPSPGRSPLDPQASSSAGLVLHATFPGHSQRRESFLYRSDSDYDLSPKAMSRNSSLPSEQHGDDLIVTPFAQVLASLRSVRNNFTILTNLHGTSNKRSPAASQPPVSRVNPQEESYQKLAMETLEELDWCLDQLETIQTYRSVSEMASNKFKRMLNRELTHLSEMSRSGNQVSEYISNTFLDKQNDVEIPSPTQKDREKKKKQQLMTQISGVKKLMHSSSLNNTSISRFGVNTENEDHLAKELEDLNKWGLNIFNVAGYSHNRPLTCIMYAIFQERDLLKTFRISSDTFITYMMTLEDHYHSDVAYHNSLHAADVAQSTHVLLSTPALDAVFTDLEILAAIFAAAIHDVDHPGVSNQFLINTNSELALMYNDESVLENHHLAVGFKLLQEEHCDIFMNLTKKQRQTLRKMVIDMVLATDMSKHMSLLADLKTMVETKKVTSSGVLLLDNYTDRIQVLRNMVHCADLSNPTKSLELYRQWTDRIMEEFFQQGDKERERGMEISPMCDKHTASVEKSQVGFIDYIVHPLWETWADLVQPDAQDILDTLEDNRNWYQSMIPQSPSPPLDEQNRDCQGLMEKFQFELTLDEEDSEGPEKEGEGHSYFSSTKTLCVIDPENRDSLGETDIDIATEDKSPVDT
# How it was run: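 Live HEK293 cells with a modified cyclic nucleotide-gated (CNG) channel report intracellular cAMP via membrane-potential dye fluorescence (ex 535/em 590 nm). Endogenous PDE-IV was targeted. Compounds were tested at up to 22.9 uM final; RO 20-1724 100 uM served as control.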
# [6] = qHTS Assay for Lipid Storage Modulators (AID 1519; calls by dose curve); details: Drosophila S3 cells, BODIPY lipid droplet/cell ratio, laser cytometry, cells loaded with oleic acid
# How it was run: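 Cells seeded at 5,000 per well were treated with compounds over a concentration series and loaded with oleic acid (400 uM, as added). Lipid droplet fluorescence (488 nm excitation, 500-530 nm channel) was read by laser-scanning cytometry and normalized to 20 uM Triacsin C.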
# [7] = target: Ubiquitin carboxyl-terminal hydrolase 1 (Homo sapiens) (UniProt O94782); assay: Inhibitors of USP1/UAF1: Pilot qHTS (AID 504865; active means well fitted curve in the direction sought with a large enough effect; an effect the other way counts as inactive or inconclusive; further: nearly all actives have a fitted effect of over 35% in size; further: potency means the concentration at half of the fitted maximal effect;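 on activity change, negative = inhibition: rhodamine fluorescence freed from ubiquitin-rhodamine substrate followed over time; top concentration of the series differs between compounds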)
# Sequence of Ubiquitin carboxyl-terminal hydrolase 1 (Homo sapiens) (O94782 whole entry, looked up): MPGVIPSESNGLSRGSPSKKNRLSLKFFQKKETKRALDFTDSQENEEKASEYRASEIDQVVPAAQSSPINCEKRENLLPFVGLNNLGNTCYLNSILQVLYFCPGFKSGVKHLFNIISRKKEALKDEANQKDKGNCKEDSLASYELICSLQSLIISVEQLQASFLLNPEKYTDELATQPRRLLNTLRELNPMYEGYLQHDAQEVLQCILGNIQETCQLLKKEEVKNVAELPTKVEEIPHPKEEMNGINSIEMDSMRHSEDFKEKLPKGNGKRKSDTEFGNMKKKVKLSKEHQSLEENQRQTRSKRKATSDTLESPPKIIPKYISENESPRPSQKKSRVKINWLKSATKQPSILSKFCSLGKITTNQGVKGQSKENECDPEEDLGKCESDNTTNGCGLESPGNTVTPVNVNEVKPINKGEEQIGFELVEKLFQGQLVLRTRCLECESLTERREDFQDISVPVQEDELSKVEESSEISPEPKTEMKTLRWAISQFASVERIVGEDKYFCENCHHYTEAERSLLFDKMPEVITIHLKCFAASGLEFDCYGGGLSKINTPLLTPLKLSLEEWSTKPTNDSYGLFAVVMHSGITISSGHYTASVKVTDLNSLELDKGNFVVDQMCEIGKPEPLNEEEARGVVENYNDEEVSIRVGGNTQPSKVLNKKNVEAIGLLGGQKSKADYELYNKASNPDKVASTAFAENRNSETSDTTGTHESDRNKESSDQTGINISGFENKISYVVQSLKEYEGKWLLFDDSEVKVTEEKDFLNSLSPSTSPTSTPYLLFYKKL
# How it was run: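 Deubiquitinase activity followed as kinetic rhodamine fluorescence release from 150 nM Ub-Rho. 1 nM USP1/UAF1 with compound, after 15 min room-temperature preincubation, in HEPES pH 7.8 buffer containing TCEP, EDTA, BSA and Tween-20.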
# [8] = target: Glucocorticoid receptor (Homo sapiens) (UniProt P04150); assay: GR-GFP Redistribution (AID 450;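 active means compounds whose dose series gives a full or clear partial fitted curve of increased nuclear translocation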; further: potency means the concentration at half of the fitted maximal effect); details: U2OS GR-GFP nuclear translocation, laser cytometry, 2 h
# Sequence of Glucocorticoid receptor (Homo sapiens) (P04150 whole entry, looked up, the tested form may be a part): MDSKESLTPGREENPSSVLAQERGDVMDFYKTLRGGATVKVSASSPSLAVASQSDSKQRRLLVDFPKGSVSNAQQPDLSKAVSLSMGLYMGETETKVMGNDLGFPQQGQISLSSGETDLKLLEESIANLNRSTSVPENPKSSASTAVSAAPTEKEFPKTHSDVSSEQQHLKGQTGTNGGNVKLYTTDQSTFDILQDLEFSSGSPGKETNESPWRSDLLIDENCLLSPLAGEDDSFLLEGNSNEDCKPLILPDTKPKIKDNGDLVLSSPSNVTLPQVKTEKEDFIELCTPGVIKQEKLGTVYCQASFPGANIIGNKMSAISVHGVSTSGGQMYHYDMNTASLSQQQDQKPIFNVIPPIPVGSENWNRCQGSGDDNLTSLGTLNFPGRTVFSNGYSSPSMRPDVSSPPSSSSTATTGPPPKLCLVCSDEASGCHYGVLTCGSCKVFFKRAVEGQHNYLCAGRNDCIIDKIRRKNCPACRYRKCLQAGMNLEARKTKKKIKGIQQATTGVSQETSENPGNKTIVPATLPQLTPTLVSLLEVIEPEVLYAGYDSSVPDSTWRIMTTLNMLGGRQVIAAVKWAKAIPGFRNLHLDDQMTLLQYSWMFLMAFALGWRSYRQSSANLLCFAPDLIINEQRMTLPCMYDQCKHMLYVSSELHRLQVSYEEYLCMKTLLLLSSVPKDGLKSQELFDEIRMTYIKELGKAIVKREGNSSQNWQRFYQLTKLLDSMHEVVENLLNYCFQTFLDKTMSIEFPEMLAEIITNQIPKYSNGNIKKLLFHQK
# [9] = target: Glucocorticoid receptor (Homo sapiens) (UniProt P04150); assay: GR-EFC Redistribution (AID 451; calls by dose curve; further: potency means the concentration at half of the fitted maximal effect); details: CHO-K1 GR-EFC translocation, beta-gal luminescence, 2 h
# How it was run: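 CHO-K1 cells expressing nuclear EA and GR-ED fragments of b-gal; compounds titrated up to 46 uM final, 2 h at 37 C. GR nuclear translocation read as complemented b-gal luminescence after 1 h RT detection.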
# [10] = target: Cytochrome P450 3A4 (Homo sapiens) (UniProt P08684); assay: qHTS Assay for Activators of Cytochrome P450 3A4 (AID 885; active means well fitted curve in the direction sought with a large enough effect; an effect the other way counts as inactive or inconclusive; further: nearly all actives have a fitted effect of over 65% in size)
# Sequence of Cytochrome P450 3A4 (Homo sapiens) (P08684 whole entry, looked up): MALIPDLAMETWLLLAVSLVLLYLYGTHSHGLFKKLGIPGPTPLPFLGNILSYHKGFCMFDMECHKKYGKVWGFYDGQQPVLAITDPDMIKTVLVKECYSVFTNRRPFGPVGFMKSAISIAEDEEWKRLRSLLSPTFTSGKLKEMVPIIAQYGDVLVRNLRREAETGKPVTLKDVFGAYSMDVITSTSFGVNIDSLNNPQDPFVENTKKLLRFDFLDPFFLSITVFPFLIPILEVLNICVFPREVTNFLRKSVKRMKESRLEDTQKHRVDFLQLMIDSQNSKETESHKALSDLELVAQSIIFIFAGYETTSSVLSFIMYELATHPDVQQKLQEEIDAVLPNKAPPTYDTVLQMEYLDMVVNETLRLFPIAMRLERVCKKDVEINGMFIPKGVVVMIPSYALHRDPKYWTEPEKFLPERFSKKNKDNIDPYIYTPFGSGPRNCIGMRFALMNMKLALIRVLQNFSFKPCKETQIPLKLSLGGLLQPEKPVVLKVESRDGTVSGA
# How it was run: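 Quantitative HTS format: compounds preincubated with 20nM human CYP3A4 and Luciferin-PPXE substrate at KM, reaction started by NADPH regeneration, stopped after 60 min, luciferase luminescence read 20 min later.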
# [11] = target: ATP-dependent 6-phosphofructokinase (Trypanosoma brucei brucei) (UniProt O15648); assay: qHTS Assay to Find Inhibitors of T. brucei phosphofructokinase: hit validation (AID 492961; active means well fitted curve in the direction sought with a large enough effect; an effect the other way counts as inactive or inconclusive)
# Sequence of ATP-dependent 6-phosphofructokinase (Trypanosoma brucei brucei) (O15648 whole entry, looked up): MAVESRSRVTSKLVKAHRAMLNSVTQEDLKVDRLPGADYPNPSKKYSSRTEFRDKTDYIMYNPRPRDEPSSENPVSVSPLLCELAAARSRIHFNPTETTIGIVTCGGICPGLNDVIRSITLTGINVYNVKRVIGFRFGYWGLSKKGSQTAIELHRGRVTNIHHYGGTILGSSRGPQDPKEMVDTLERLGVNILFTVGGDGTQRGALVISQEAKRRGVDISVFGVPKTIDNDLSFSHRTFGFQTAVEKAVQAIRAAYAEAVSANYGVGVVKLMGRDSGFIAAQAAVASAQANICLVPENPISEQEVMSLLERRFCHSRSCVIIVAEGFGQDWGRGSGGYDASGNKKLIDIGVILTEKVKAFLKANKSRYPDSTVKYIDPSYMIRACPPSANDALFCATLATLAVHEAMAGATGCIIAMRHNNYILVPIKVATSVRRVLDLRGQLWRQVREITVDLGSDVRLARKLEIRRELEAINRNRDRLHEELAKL
# How it was run: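 Luminescence from ADP-Glo reports ADP generated as T. brucei PFK (1.25 nM) phosphorylates 0.5 mM fructose-6-phosphate using 0.1 mM ATP. Reactions ran 45 min at room temperature, pH 8.0.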
# [12] = target: Luciferin 4-monooxygenase (Photinus pyralis) (UniProt P08659); assay: Biochemical firefly luciferase enzyme assay for NPC (AID 624030; active means well fitted curve in the direction sought with a large enough effect; an effect the other way counts as inactive or inconclusive;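 further: purified P. pyralis luciferase at 10 nM with luciferin and ATP substrate; nearly all actives have a fitted effect of over 70% in size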)
# Sequence of Luciferin 4-monooxygenase (Photinus pyralis) (P08659 whole entry, looked up): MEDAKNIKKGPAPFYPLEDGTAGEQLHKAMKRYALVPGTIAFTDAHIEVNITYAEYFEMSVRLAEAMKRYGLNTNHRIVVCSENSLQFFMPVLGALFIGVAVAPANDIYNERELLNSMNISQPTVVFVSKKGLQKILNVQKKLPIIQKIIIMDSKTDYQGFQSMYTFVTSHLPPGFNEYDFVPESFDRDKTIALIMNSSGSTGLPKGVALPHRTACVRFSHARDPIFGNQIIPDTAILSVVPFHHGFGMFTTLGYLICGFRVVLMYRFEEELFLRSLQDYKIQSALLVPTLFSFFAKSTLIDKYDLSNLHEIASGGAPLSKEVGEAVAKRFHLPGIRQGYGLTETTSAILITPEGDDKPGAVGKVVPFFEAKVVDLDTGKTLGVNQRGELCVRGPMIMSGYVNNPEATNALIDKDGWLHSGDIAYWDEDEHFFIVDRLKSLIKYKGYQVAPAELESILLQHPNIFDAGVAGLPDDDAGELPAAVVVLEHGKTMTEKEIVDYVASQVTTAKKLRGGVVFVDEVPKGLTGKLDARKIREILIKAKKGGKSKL
# How it was run: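 Purified P. pyralis luciferase at 10 nM in 50 mM Tris Acetate (final), luminescence read within 5 minutes of enzyme addition to compounds. Activity normalised to PTC124 versus DMSO; concentration-response curves classed by r2, magnitude and activity.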
# [13] = qHTS profiling for inhibitors of Plasmodium falciparum proliferation (AID 504749; active means well fitted curve in the direction sought with a large enough effect; an effect the other way counts as inactive or inconclusive; further: nearly all actives have a fitted effect of over 60% in size); details: P. falciparum in erythrocytes, SYBR Green DNA, 72 h, at 12.8 µM (top of the series)
# How it was run: (§1)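 P. falciparum-infected erythrocytes (0.3% parasitemia, 2.5% hematocrit) incubated with compound 72 h at 37 C, 5% CO2. Parasite DNA detected by SYBR Green after lysis, overnight at room temperature; normalised to 0.29 uM artemisinin and DMSO.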
# AS120 = assay: as above; details: P. falciparum in erythrocytes, SYBR Green DNA, 72 h; series mostly up to 28.7 µM
# How it was run: as §1
# ATS189 = assay: as above; details: P. falciparum in erythrocytes, SYBR Green DNA, 72 h; series mostly up to 28.7 µM
# How it was run: as §1
# DFO2036 = assay: as above; details: P. falciparum in erythrocytes, SYBR Green DNA, 72 h; series mostly up to 28.7 µM
# How it was run: as §1
# [14] = NFAT Signaling Pathway (AID 444); details: Jurkat NFAT-bla M1, carbachol, beta-lactamase ratio, 5 h; at 17.2 µM (top of the series);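 further: carbachol stimulus at about its EC50 of 1 µM final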
# How it was run: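 Jurkat cells with NFAT-driven β-lactamase reporter and co-expressed M1 receptor, stimulated with carbachol (final 1 uM, ~EC50), compound titration, 5 h at 37 °C. CCF4 loaded 1 h at RT; 460/530 nm ratio gave %activity and AC50.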
# [15] = Confirmation and Secondary Assay for Modulators of Hemoglobin Beta Chain Splicing at IVS2 654 locus (AID 910; active means well fitted curve in the direction sought with a large enough effect; an effect the other way counts as inactive or inconclusive;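 further: HeLa cells stably carrying EGFP split by mutant beta-globin IVS2-654 intron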)
# How it was run: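 HeLa cells stably expressing EGFP interrupted by β-globin IVS2-654 intron, seeded overnight in Opti-MEM/2% FCS, then treated 2 days at 37 °C. Restored splicing read as total peak GFP intensity per well by laser scanning cytometry (488 nm excitation, 500–520 nm emission); 500 nM antisense PNA as control.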
# [16] = Confirmation and Secondary Assay for Modulators of Hemoglobin Beta Chain Splicing at IVS2 705 locus (AID 930; active means well fitted curve in the direction sought with a large enough effect; an effect the other way counts as inactive or inconclusive;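 further: HeLa cells stably expressing the EGFP-705 splicing reporter; GFP fluorescence per well restored by corrected splicing of the IVS2-705 intron in EGFP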)
# How it was run: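 HeLa cells stably carrying EGFP interrupted by mutant beta-globin intron 2 (IVS2-705) treated 2 days at 37C with compound; 500 nM antisense PNA as control. Correct splicing read as total peak GFP intensity per well by laser-scanning cytometry.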
# [17] = measured here: cell count channel max response
# [18] = measured here: lipid channel max response
smiles,measurement,setting,value
CC(C)(C)NC[C@H](O)c1cc(Cl)c(N)c(Cl)c1,outcome,[1],inactive
same,Potency,[2],inactive
same,outcome,[3],inactive
same,outcome,[4],inactive
same,Potency,[5],inactive
same,"activity change, negative = inhibition",[6]; at 25.7 µM (top of the series),-0.0671% (inactive)
same,max response,[6]; [17],1.84%
same,max response,[6]; [18],2.72%
same,Potency,[7],inactive
C[C@@H]1O[C@H](O[C@@H]2CC[C@@]3(C=O)[C@H]4CC[C@@]5(C)[C@@H](C6=CC(=O)OC6)CC[C@@]5(O)[C@@H]4CC[C@]3(O)C2)C[C@H](O)[C@@H]1O,Potency,[2],inactive
same,Potency,[8],> 20.6 µM (inactive)
same,Potency,[9],> 20.6 µM (inactive)
same,outcome,[4],inactive
same,Potency,[5],inactive
same,Potency,[10],inactive
same,"activity change, negative = inhibition",[6]; at 25.7 µM (top of the series),-0.93% (inactive)
same,max response,[6]; [17],-14.4%
same,max response,[6]; [18],-15.6%
same,Potency,[7],inactive
CN1C[C@H](CO)C=C2c3cccc4[nH]cc(c34)C[C@@H]21,outcome,[1],inactive
same,outcome,[3],inactive
same,Potency,[8],> 20.6 µM (inactive)
same,Potency,[9],> 20.6 µM (inactive)
same,outcome,[4],inactive
same,Potency,[5],inactive
same,Potency,[10],inactive
same,"activity change, negative = inhibition",[6]; at 25.7 µM (top of the series),0.712% (inactive)
same,max response,[6]; [17],-6.66%
same,max response,[6]; [18],-5.9%
same,Potency,[7],31.6 µM (active)
CN(C)[C@@H]1C(=O)C(C(N)=O)=C(O)[C@]2(O)C(=O)C3=C(O)c4c(O)ccc(Cl)c4[C@](C)(O)[C@H]3C[C@@H]12,outcome,[1],inactive
same,outcome,[3],inactive
same,Potency,[8],> 20.6 µM (inactive)
same,Potency,[9],> 20.6 µM (inactive)
same,outcome,[4],inactive
same,Potency,[5],inactive
same,"activity change, negative = inhibition",[6]; at 25.7 µM (top of the series),0.321% (inactive)
same,max response,[6]; [17],-2.07%
same,max response,[6]; [18],-2.35%
same,Potency,[11],inactive
same,Potency,[12],inactive
same,"activity, negative = inhibition",[13]; parasite line A,-8.57% (inactive)
same,"activity, negative = inhibition",[13]; parasite line B,-7.26% (inactive)
same,Potency,AS120,inactive
same,Potency,ATS189,inactive
same,Potency,DFO2036,inactive
CNC(=O)N(C)c1nnc(C(C)(C)C)s1,outcome,[1],inactive
same,"activity change, negative = inhibition",[14],-5.4% (inactive)
same,outcome,[3],inactive
same,Potency,[15],inactive
same,Potency,[16],inactive
same,"activity change, negative = inhibition",[6]; at 57.5 µM (top of the series),6.39% (inactive)
same,max response,[6]; [17],16.4%
same,max response,[6]; [18],25.2%
C[C@H]1CC[C@@]2(NC1)O[C@@H]1C[C@H]3[C@@H]4CC[C@@H]5C[C@@H](O)CC[C@@]5(C)[C@@H]4CC[C@]3(C)[C@@H]1[C@@H]2C,outcome,[1],inactive
same,Potency,[2],inactive
same,outcome,[3],inactive
same,outcome,[4],inactive
same,Potency,[5],inactive
same,"activity change, negative = inhibition",[6]; at 25.7 µM (top of the series),-2.33% (inactive)
same,max response,[6]; [17],0.178%
same,max response,[6]; [18],-2.87%
same,Potency,[7],inactive
CC(=O)[C@@H]1CC[C@H]2[C@H]3CC[C@H]4C[C@@H](O)CC[C@]4(C)[C@@H]3C(=O)C[C@@]12C,outcome,[1],inactive
same,"activity change, negative = inhibition",[14],-7.61% (inactive)
same,outcome,[3],inactive
same,outcome,[4],inactive
same,Potency,[5],inactive
same,"activity change, negative = inhibition",[6]; at 25.7 µM (top of the series),-4.19% (inactive)
same,max response,[6]; [17],-12.1%
same,max response,[6]; [18],-15.2%
same,Potency,[7],inactive
CC[C@H](CO)NC(=O)[C@H]1C=C2c3cccc4[nH]cc(c34)C[C@@H]2N(C)C1,outcome,[1],inactive
same,"activity change, negative = inhibition",[14],-13.5% (inactive)
same,outcome,[3],inactive
same,Potency,[8],> 20.6 µM (inactive)
same,Potency,[9],> 20.6 µM (inactive)
same,outcome,[4],inactive
same,Potency,[5],inactive
same,"activity change, negative = inhibition",[6]; at 25.7 µM (top of the series),0.62% (inactive)
same,max response,[6]; [17],3.2%
same,max response,[6]; [18],2.54%
same,Potency,[7],17.8 µM (active)
